Most compounds without a hit are left out; they make up all but 3.6% or so of the library.
mHTT-CaM PPI inh = disrupts binding of mutant huntingtin to calmodulin | inhibition, % at 15 µM | 3.6% of 190,000 active | AlphaScreen His-mHTT/GST-CaM binding, luminescence;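 further: 0% = both proteins with DMSO and 100% = one protein alone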
Pf apPOL inh = Pf-apPOL DNA polymerase inhibition. inhibition, % at 10 µM. 0.25% of 210,000 active. Recombinant Pf-apPOL, molecular beacon fluorescence, 1.5 h
An asterisk follows results filed as active; ! = a repeat was not active. No stated cut-off is given here; in the data, active means inhibition above about 50%; inactive means the rest.

Screening O=C1CC(c2ccccc2)Sc2ccccc2N1Cc1ccccc1 (stereo not drawn) returned mHTT-CaM PPI inh 80.3* and Pf apPOL inh -4.7.
For CC(=O)c1ccc(N=Nc2cc(C)c(N3Cc4ccccc4C3)cc2C)cc1 the results were Pf apPOL inh -1.1.
COc1cccc(-c2cc(C(F)(F)F)nc(-n3cc(C)c(=O)[nH]c3=O)n2)c1 was read as mHTT-CaM PPI inh 1.0 and Pf apPOL inh -4.9.
Screening Cc1ccc(NC(=O)c2cc(C3CC3)n3nccc3n2)c(F)c1 returned mHTT-CaM PPI inh -25.7 and Pf apPOL inh -2.5.
For CC(=O)Nc1ccc(N=Cc2ccccc2O)cc1 the results were mHTT-CaM PPI inh 4.0 and Pf apPOL inh -0.2.
Screening Cc1cc(C)nc(SCC(=O)Nc2cccc(C(F)(F)F)c2)n1 returned mHTT-CaM PPI inh 5.0 and Pf apPOL inh -0.3.
`Cc1ccc(NC(=O)N2CCc3c(c(-c4nc(C)no4)nn3C)C2)cc1` gave mHTT-CaM PPI inh 36.7 and Pf apPOL inh -0.2.
O=C(Nc1cc(Cl)cc(Cl)c1)c1cc(S(=O)(=O)NC2CCCCC2)ccc1F was read as mHTT-CaM PPI inh -5.0 and Pf apPOL inh -4.0.
Screening CCN1c2cc(C)ccc2-n2cccc2C12CCN(C(=O)NCCc1ccccc1)CC2 returned mHTT-CaM PPI inh 93.8* and Pf apPOL inh -2.0.
`COc1ccc(-c2nc3ccccn3c2NC(=O)c2ccc(Cl)c([N+](=O)[O-])c2)cc1` gave mHTT-CaM PPI inh 49.0 and Pf apPOL inh 3.2.
For Cc1cc(NS(=O)(=O)c2ccc(N/C=C/C(=O)c3cccs3)cc2)nc(C)n1 the results were mHTT-CaM PPI inh 30.1 and Pf apPOL inh -14.1.
`O=C(Cc1csc(Nc2ncccn2)n1)NCc1cccs1` gave mHTT-CaM PPI inh -7.4 and Pf apPOL inh -1.9.
`COc1ccc(/C=C2\c3cc([N+](=O)[O-])ccc3-c3c2cc([N+](=O)[O-])cc3[N+](=O)[O-])cc1OC` gave mHTT-CaM PPI inh 9.0 and Pf apPOL inh -3.8.
Screening COc1ccc(OC)c(NC(=O)c2c(NC(=O)CCC(=O)O)sc3c2CCCCC3)c1 returned mHTT-CaM PPI inh 53.7* and Pf apPOL inh -8.4.
For O=S(=O)(Nc1cc(Cl)cc(Cl)c1)c1ccc(Cl)cc1 the results were mHTT-CaM PPI inh -23.9.
Screening OCC(CO)(CO)NCC(O)Cn1c2ccc(Cl)cc2c2cc(Cl)ccc21 (stereo not drawn) returned mHTT-CaM PPI inh 67.9* and Pf apPOL inh 1.2.
Screening CCOC(=O)C1=C(C)c2ccccc2OC1(CC)C(=O)OCC (stereo not drawn) returned mHTT-CaM PPI inh -50.0 and Pf apPOL inh -3.6.
For CCOc1ccc(C(=O)Nc2cccc(-c3nc4ncccc4o3)c2)cc1Br the results were mHTT-CaM PPI inh 4.0 and Pf apPOL inh -2.2.
For Cc1ccn2c(NC(=O)C(C)Cl)c(-c3cccc(F)c3)nc2c1 (stereo not drawn) the results were mHTT-CaM PPI inh 69.3* and Pf apPOL inh 22.1.
For CCOc1ccccc1NS(=O)(=O)c1cc(Br)cc2c1N(C(=O)C1CC1)CC2 the results were mHTT-CaM PPI inh -1.0 and Pf apPOL inh -4.1.
For C#Cc1nc(NC(C)C)nc(NC(C)C)n1 the results were mHTT-CaM PPI inh -5.9.
O=C(C1CCN(Cc2cccc(OCc3ccccc3)c2)CC1)N1CCOCC1 was read as mHTT-CaM PPI inh 0.7 and Pf apPOL inh -4.1.
COc1ccc(Cl)cc1NC(=O)C1CC(=O)N(CCc2c[nH]c3ccc(C)cc23)C1 (stereo not drawn) was read as mHTT-CaM PPI inh 75.1* and Pf apPOL inh -0.1.
For COCOCCn1cc(CN2CCS(=O)(=O)N(Cc3ccc(-c4cccc(N(C)C)c4)cc3)C(C(C)C)C2=O)nn1 (stereo not drawn) the results were mHTT-CaM PPI inh 56.7* and Pf apPOL inh -2.7.
Cc1ccccc1Nc1c(-c2ccsc2)nc2ncccn12 was read as mHTT-CaM PPI inh 0.0 and Pf apPOL inh -6.5.
`O=C(Cc1ccc(Cl)cc1)Nc1ccccc1NC(=O)Cc1ccc(Cl)cc1` gave mHTT-CaM PPI inh -5.3 and Pf apPOL inh 3.0.
For C[C@H]1COc2cccc(N3CCN(Cc4ccccc4F)CC3)c2S(=O)(=O)N1 the results were mHTT-CaM PPI inh -14.5 and Pf apPOL inh -4.5.
For CN(C)c1ccc(C2CC(c3ccccc3)=NN2C(=O)c2ccc(F)cc2)cc1 (stereo not drawn) the results were mHTT-CaM PPI inh 13.0 and Pf apPOL inh 1.4.
For CCOc1ccc(C2Oc3c(cc(Br)cc3OC)C=C2[N+](=O)[O-])cc1OCC (stereo not drawn) the results were mHTT-CaM PPI inh 62.0* and Pf apPOL inh -2.9.
For CNc1cnn(C2CCCCC2)c(=O)c1Cl the results were mHTT-CaM PPI inh -1.5 and Pf apPOL inh 1.9.
Screening CCCc1ccc(Oc2cn[nH]c2-c2ccc(O)c(C)c2O)cc1 returned mHTT-CaM PPI inh 90.1* and Pf apPOL inh -7.0.
Cc1ccc2ccc(C(Nc3ccccn3)c3ccsc3)c(O)c2n1 (stereo not drawn) was read as mHTT-CaM PPI inh 75.6* and Pf apPOL inh -4.4.
Cc1cc(OCC(=O)NCc2ccc(F)cc2)ccc1Cl was read as mHTT-CaM PPI inh -18.3 and Pf apPOL inh -5.0.
`CC1C(=O)N(c2ccccc2)CCN1C(=O)c1ccc2c(c1)OCO2` (stereo not drawn) gave mHTT-CaM PPI inh -8.0 and Pf apPOL inh -1.5.
Screening COc1ccc(C2C3=C(CCCC3=O)N=C3c4ccccc4C(=O)C32)cc1OC (stereo not drawn) returned mHTT-CaM PPI inh 36.0 and Pf apPOL inh -2.7.
Nc1nc(NC(=O)c2ccc([N+](=O)[O-])cc2)nn1-c1ccccc1 was read as mHTT-CaM PPI inh -4.2 and Pf apPOL inh -7.2.
Screening Cc1ccc(NC(=O)Cc2nc(-c3ccccn3)n[nH]2)cc1C returned mHTT-CaM PPI inh 95.7* and Pf apPOL inh -15.1.
CC(C)(C)N=C1Nc2ccccc2NC12CCCN(C(=O)Cc1ccccc1F)C2 (stereo not drawn) was read as mHTT-CaM PPI inh 65.2* and Pf apPOL inh -1.8.
`CC1(C)NC(=O)N(CC(O)CN(c2cccc([N+](=O)[O-])c2)S(=O)(=O)c2ccccc2)C1=O` (stereo not drawn) gave mHTT-CaM PPI inh -0.3 and Pf apPOL inh -6.3.
`Cc1cccc(N2CCN(C(=O)c3ccc4c(c3)N(C)C(=O)C3CCCCN43)CC2)c1C` (stereo not drawn) gave mHTT-CaM PPI inh 54.5* and Pf apPOL inh 2.3.
`COc1cccc(C2C3=C(Nc4ncnn42)c2ccccc2OC3c2cccc(F)c2)c1` (stereo not drawn) gave mHTT-CaM PPI inh 37.0 and Pf apPOL inh -4.1.
For CCc1ccccc1NC(=O)N1CCC(c2nc(C(=O)N3CCOCC3)c(C)o2)CC1 the results were mHTT-CaM PPI inh 1.8 and Pf apPOL inh 2.0.
For NC1=NNC(c2ccccc2)=CS1 the results were mHTT-CaM PPI inh 53.4* and Pf apPOL inh -1.6.
For COC(=O)c1cnc2nc(C)ccc2c1Nc1ccc(Br)cc1C the results were mHTT-CaM PPI inh 93.9* and Pf apPOL inh -14.7.
Screening COc1ccc(/C=C2\C(=O)NN(c3ccc(Cl)c(Cl)c3)C2=O)cc1 returned mHTT-CaM PPI inh 5.0 and Pf apPOL inh -4.6.
For Cc1ccc2[nH]c3c(cc(NCCO)c4c(=O)c5ccccc5c(=O)c43)oc2c1 the results were mHTT-CaM PPI inh 18.0 and Pf apPOL inh -3.1.
Screening Cc1cc([N+](=O)[O-])c(C)cc1-c1ccc(/C=C/c2cc(C(F)(F)F)[nH]c(=O)n2)o1 returned mHTT-CaM PPI inh 95.0*! and Pf apPOL inh -1.9.
